According to PubChem BioAssay (NCI):
The panel holds about 83,000 compounds, 20% with a hit somewhere; the sample as a whole holds those more often.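 Growth was measured after 48 h exposure to one concentration of compound in 96-well plates. Values under 10 count as active.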 Values without a mark were called inactive. Active and inactive are the calls of the source.

What was measured:
Experiment in all cases: NCI-60 one-dose screen, 48 h (100 = growth as untreated, 0 = no growth, -100 = all killed)
Conditions in all cases: 10 µM unless noted
[1] = tested on: SR leukemia
[2] = tested on: RPMI-8226 leukemia
[3] = tested on: OVCAR-8 ovarian
[4] = tested on: OVCAR-5 ovarian
[5] = tested on: OVCAR-4 ovarian
[6] = tested on: SK-OV-3 ovarian
[7] = tested on: IGROV1 ovarian
[8] = tested on: OVCAR-3 ovarian
[9] = tested on: HS 578T breast
[10] = tested on: NCI/ADR-RES ovarian
[11] = tested on: T-47D breast
[12] = tested on: BT-549 breast
[13] = tested on: MDA-MB-435 melanoma
[14] = tested on: SW-620 colon
[15] = tested on: MCF7 breast
[16] = tested on: HCT-116 colon
[17] = tested on: HCC-2998 colon
[18] = tested on: KM12 colon

SMILES	growth [1]	growth [2]	growth [3]	growth [4]	growth [5]	growth [6]	growth [7]	growth [8]	growth [9]	growth [10]	growth [11]	growth [12]	growth [13]	growth [14]	growth [15]	growth [16]	growth [17]	growth [18]
CC/C(=C(/c1ccc(Cl)cc1)c1ccc(OCCN2CCCCCC2)cc1)c1ccccc1	6.94% (active)	48.9%	84.8%	85.2%	79.6%	114%	97.3%	93.9%	89.7%	90.8%	68.5%	114%	90.5%	44.7%	76.3%	62.7%	97.8%	55%
c1ccc2c(-c3cnn4cc(-c5ccc(N6CCNCC6)cc5)cnc34)ccnc2c1	-19.1% (active)	-52.8% (active)	-46.9% (active)	-85.3% (active)	-65.8% (active)	-86.4% (active)	-79.7% (active)	-83.2% (active)	-68.7% (active)	-42.5% (active)	-45.9% (active)	-80.9% (active)	-99.4% (active)	-52.3% (active)	-64.1% (active)	-98.4% (active)	-63.8% (active)	-72.7% (active)
Cc1ccc(OCCOCCOCCOCCOc2ccc(C)n(O)c2=S)c(=S)n1O	6.36% (active)	13.4%	9.37% (active)	39.1%	24.4%	0.0112% (active)	30.9%	25%	44%	1.43% (active)	8.09% (active)	14.1%	29.4%	25.7%	10.1%	14.3%	5.72% (active)	18.6%
Cc1cc2c(c(C)n1)CN(C(=O)Nc1nc(-c3cncs3)ccc1N)C2	95.3%	93.7%	92.3%	103%	96.7%	89%	92.6%	103%	104%	96.5%	90.5%	105%	102%	107%	89.3%	92.3%	107%	95.8%
O=C(/C=C/c1ccco1)c1ccc(Nc2ccnc3cc(Cl)ccc23)cc1	-50.4% (active)	-34.9% (active)	81.3%	70.2%	103%	108%	120%	78.7%	114%	73.9%	83.7%	88.5%	92.5%	86.3%	56.1%	33.7%	60.7%	80.2%
C#CCOC(=O)C(N)CSSCC(N)C(=O)O (stereo unspecified)	96.1%	103%	111%	84.4%	95.9%	109%	99.5%	112%	107%	101%	100%	104%	89.1%	85%	99.5%	91.8%	101%	108%
COc1ccc(C(=O)/C=C/c2ccc(Cl)cc2)cc1S(N)(=O)=O	-10.3% (active)	-31.7% (active)	11.5%	78.8%	102%	83.1%	16.6%	61.9%	91.5%	74.9%	69.9%	12.2%	86.2%	13.2%	18%	-78.3% (active)	100%	28.2%
COc1ccc(C(=O)/C=C/Nc2cc(-c3ccccc3)nn2-c2ccccc2)cc1	99.3%	94.9%	95.9%	94.2%	98.7%	97.6%	97.8%	109%	107%	93.2%	82%	103%	99.2%	84.2%	87.9%	85.9%	99.4%	99.9%
Cc1nc2ccccc2c(/C=C/c2ccc(Cl)cc2)c1C(=O)/C=C/c1ccccc1	11.5%	-11.8% (active)	-2.61% (active)	-21.8% (active)	33.1%	57.4%	0.031% (active)	-35.1% (active)	25%	0.775% (active)	9.61% (active)	26.7%	-53.2% (active)	1.45% (active)	11.2%	-53.4% (active)	-12% (active)	10.7%
Cc1ccc(S(=O)(=O)c2nc(-c3ccccc3)oc2S(C)=O)cc1 (stereo unspecified)	-26.8% (active)	-51.3% (active)	2.01% (active)	45%	37.3%	83.6%	-50.6% (active)	-89.3% (active)	78.9%	70.1%	-49% (active)	27.5%	37%	-55.4% (active)	-20% (active)	-20.3% (active)	70.5%	49.8%
Cn1ccnc1C(=O)/C=C/c1ccc(C(=O)Nc2c(F)c(F)c(F)c(F)c2F)cc1	-17.4% (active)	-9.03% (active)	20.6%	13.1%	22.4%	62.1%	0.574% (active)	-4% (active)	48.5%	7.31% (active)	9.11% (active)	22.4%	48.7%	-14.3% (active)	13%	-21.5% (active)	-4.74% (active)	-58.7% (active)
Cc1c(C)c2c(c(C)c1OC(=O)CCC(=O)[O-])CCC(C)(CCCCCCCCCCC[P+](c1ccccc1)(c1ccccc1)c1ccccc1)O2 (stereo unspecified)	-25.5% (active)	-47.7% (active)	3.73% (active)	13.5%	-1.74% (active)	-27% (active)	-13.1% (active)	-76.4% (active)	-15% (active)	74.3%	-41.6% (active)	-60.2% (active)	-89% (active)	9.14% (active)	-28.2% (active)	-9.97% (active)	-70.3% (active)	-87.7% (active)
C#CCOc1ccc(C2=NN(C)C3N=C(Cl)c4ncn(C)c4N23)cc1OCC#C (stereo unspecified)	91%	92.4%	93.1%	82.6%	102%	101%	102%	118%	99.9%	88.4%	77.4%	99.6%	108%	93.6%	98.5%	93.3%	104%	102%
Nc1ccc(N)c2c1C(=O)c1cccc([N+](=O)[O-])c1C2=O	-9.26% (active)	42.8%	41.4%	70.2%	60.9%	27.6%	18.6%	58.7%	37.6%	49.4%	38.2%	21.6%	67.3%	51.5%	16.5%	19.7%	-60.6% (active)	42%
Cc1ccc(C23CCC(=O)N2CCc2cncn23)cc1 (stereo unspecified)	126%	100%	97.2%	96.3%	108%	92.8%	93.6%	113%	101%	107%	91.2%	100%	101%	97.7%	97.9%	104%	107%	101%
COc1ccc(C(=O)C2OC3=C(C(=O)CC(C)(C)C3)C2c2cccc(Oc3ccccc3)c2)cc1 (stereo unspecified)	71.2%	85.7%	88.9%	97.6%	86.3%	91.4%	95.9%	103%	93.4%	92.7%	76%	92.1%	90.8%	93.6%	89.3%	84.6%	113%	94.6%
CN(C)C(=S)NN=C(c1ccccn1)c1ccccn1	-33.6% (active)	17.8%	33.1%	59.1%	21.5%	51%	16%	51.9%	44.9%	19.9%	29.6%	17%	41.4%	17.7%	17.3%	20.5%	40%	16.7%
